The source of these data is PubChem BioAssay (NCI).

About 83,000 compounds went through this panel and 20% of them were active in at least one assay; those are over-represented in the sample as a whole.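 Compound tested at a single concentration for 48 hours in 96-well plates; a percent growth value below 10 was scored as active.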 Unmarked numbers belong to inactive results. The source made the active and inactive calls.

For the first assay, the system named is UACC-62 melanoma. Briefly: NCI-60 one-dose screen, 48 h (100 = growth as untreated, 0 = no growth, -100 = all killed). The settings on record: 10 µM unless noted.
As for `C=CCn1c(SCC(=O)Nc2ccc(C(=O)/C=C/c3ccc(Cl)cc3)cc2)nnc1-c1c[nH]c2ccccc12`, the growth is 57.4%.

Take `O=C(NNc1nc2cc(F)c(F)cc2n2c(CN3CC4CNCC4C3)ccc12)c1cnccn1` (stereo unspecified): the growth is -1.09% (active).

With `COc1ccc2c(c1)c(CC(=O)[Se]CC#N)c(C)n2C(=O)c1ccc(Cl)cc1`, the growth is 55.2%.

For `O=C(NNc1nc2cc(F)ccc2n2c(CN3CCC(O)C3)ccc12)c1cnccn1` (stereo unspecified), the growth is 0.128% (active).

For the compound `COc1ccc(COc2ccc(/C=C3\C(=O)Nc4ccccc43)cc2OC)cc1`, the growth is 96.7%.

As for `O=C(NNc1nc2cc(F)ccc2n2c(CO)ccc12)c1cnccn1`, the growth was -14.8% (active).

With `N#Cc1cn(Cc2ccc(Cl)cc2Cl)c(C(=O)c2ccc(Br)cc2)c1N`, the growth is 82.8%.

As to `O=C(CN1CCN(c2cc(=O)n(-c3ccccc3)c3ccccc23)CC1)Nc1nc(-c2ccccc2)cs1`, the growth was 63.9%.

For `COc1ccc(CCOc2cc3c(cc2OC)CCN(C(=O)NCc2cocn2)C3c2ccc(C)cc2C)cc1` (stereo unspecified), the growth is 24%.

Regarding `COc1ccc(Oc2ccc(/C=N/NC(=O)CSc3nc4ccccc4c(=O)n3-c3ccc(Cl)cc3)cc2)cc1`, the growth is 61.9%.

As for `N#Cc1cccc(CN2CCC3=C(C2)C(=O)N(Cc2ccc(Cl)cc2)C2=NCCCN23)c1`, the growth was 25%.

Turning to `O=C(NNc1nc2cc(F)ccc2n2c(CN3CC4CNCC4C3)ccc12)c1cnccn1` (stereo unspecified), the growth was 1.75% (active).

Turning to `CCOc1ccccc1NC1=C(Cl)C(=O)c2nc(C)ccc2C1=O`, the growth was -29.1% (active).

As for `CCCCCc1ccc(S(=O)(=O)Nc2cccc(-c3csc(NC(=O)CCCCCN4CCN(CCO)CC4)n3)c2)cc1`, the growth is 87.6%.

As to `CCOc1ccc(NC2=C(Cl)C(=O)c3nc(C)ccc3C2=O)cc1`, the growth is -43.3% (active).

As for `COc1cc(/C=C2\C(=O)Nc3ccccc32)ccc1OCc1ccc(Cl)cc1`, the growth was 87.6%.

As to `COc1cc(-c2nc(SCCC(C)C)nc(NNC(=O)c3ccncc3)c2C#N)cc(OC)c1OC`, the growth was 38.1%.

Turning to `O=C(NNc1nc2cc(F)cc(F)c2n2cccc12)c1cnccn1`, the growth was 5.21% (active).

Regarding `O=C(CCn1cc[n+](CC(=O)c2ccc(-c3ccccc3)cc2)c1)Nc1cccc2cccnc12`, the growth is 58.8%.

`COc1c(N2CC3CCCNC3C2)c(F)cc2c(=O)c(C(=O)N/N=C/c3ccc4c(c3)OCO4)cn(C3CC3)c12` (stereo unspecified): the growth is 90.7%.

Take `COc1ccc(/C=C(/C)c2ccc3ccc(OC)cc3[o+]2)c(O)c1`: the growth was 50.9%.

As for `CN(C)CCNC(=O)c1ccc(-c2nc3ccc4[nH]ncc4c3c3c2CCC3)cc1`, the growth is 15.8%.

In the case of `COc1ccccc1NC1=C(Cl)C(=O)c2nc(C)ccc2C1=O`, the growth is -45.8% (active).

Turning to `CCNC(=O)N1CCc2cc(OC)c(OCCc3ccc(OC)cc3)cc2C1c1ccc(Cl)cc1C` (stereo unspecified), the growth was 22.8%.

In the case of `Cc1cc2nc(C(Cl)Cl)nc(-c3cccs3)n2n1`, the growth was 45.5%.

Take `CN(C)CCNC(=O)c1ccc(-c2nc3ccc4[nH]ncc4c3c3c2COCC3)cc1`: the growth was -24.7% (active).

In the case of `CN1CCN(Cc2ccc(NC(=O)c3cncc(C#Cc4cnc5ccc(OCC(C)(C)O)nn45)c3)cc2C(F)(F)F)CC1`, the growth is -41.1% (active).

Turning to `Nc1ncc(-c2ccc3ncnc(Nc4cccc(Cl)c4F)c3c2)cn1`, the growth was 38.9%.

`COc1ccc(/C=C/C(=O)c2cccc(NC(=O)CSc3nc4ccccc4c(=O)n3-c3ccccc3)c2)cc1OC`: the growth was 89.9%.

Take `O=C(NNc1nc2cc(F)ccc2n2c(CN3CCCC3)ccc12)c1cnccn1`: the growth is 17.9%.

Turning to `CC/C(=C/c1c(O)cccc1OC)c1ccc2c(OC)cccc2[o+]1`, the growth is 90.6%.

In the case of `CS(=O)(=O)Nc1cc(-c2ccc3ncc(C#N)c(NCc4ccccc4F)c3c2)cnc1Cl`, the growth is -20.7% (active).

As to `COc1ccccc1-n1cc(C#N)c(N)c1C(=O)c1ccc(Cl)cc1`, the growth is 46.3%.

With `N=c1c2cc(-c3ccccc3)oc2ncn1/N=C/c1ccc(Cl)cc1`, the growth was 90.6%.

`C=CCn1c(SCC(=O)Nc2ccc(C(=O)/C=C/c3cc(OC)c(OC)c(OC)c3)cc2)nnc1-c1c[nH]c2ccccc12`: the growth was 36.7%.

As for `COC(=O)C[Se]C(=O)Cc1c(C)n(C(=O)c2ccc(Cl)cc2)c2ccc(OC)cc12`, the growth was 69.6%.

For the compound `COc1ccc(NC2=C(Cl)C(=O)c3nc(C)ccc3C2=O)cc1OC`, the growth was 71.8%.

Turning to `NC(N)=Nc1ccc(Oc2cccc(NC(N)=Nc3ccc(I)cc3F)c2)cc1`, the growth is 77.8%.

The next assay has as its system LOX IMVI melanoma. Described as above. The settings on record: 10 µM unless noted.
Turning to `C=CCn1c(SCC(=O)Nc2ccc(C(=O)/C=C/c3ccc(Cl)cc3)cc2)nnc1-c1c[nH]c2ccccc12`, the growth was 1.53% (active).

For the compound `O=C(NNc1nc2cc(F)c(F)cc2n2c(CN3CC4CNCC4C3)ccc12)c1cnccn1` (stereo unspecified), the growth was 2.25% (active).

In the case of `COc1ccc2c(c1)c(CC(=O)[Se]CC#N)c(C)n2C(=O)c1ccc(Cl)cc1`, the growth was -35.8% (active).

As to `O=C(NNc1nc2cc(F)ccc2n2c(CN3CCC(O)C3)ccc12)c1cnccn1` (stereo unspecified), the growth is -0.788% (active).

Regarding `COc1ccc(COc2ccc(/C=C3\C(=O)Nc4ccccc43)cc2OC)cc1`, the growth was 96.6%.

Turning to `O=C(NNc1nc2cc(F)ccc2n2c(CO)ccc12)c1cnccn1`, the growth is 1.5% (active).

Regarding `N#Cc1cn(Cc2ccc(Cl)cc2Cl)c(C(=O)c2ccc(Br)cc2)c1N`, the growth is 90.1%.

As for `O=C(CN1CCN(c2cc(=O)n(-c3ccccc3)c3ccccc23)CC1)Nc1nc(-c2ccccc2)cs1`, the growth is 49.4%.

On to `COc1ccc(CCOc2cc3c(cc2OC)CCN(C(=O)NCc2cocn2)C3c2ccc(C)cc2C)cc1` (stereo unspecified), for which the growth is 1.85% (active).

Regarding `COc1ccc(Oc2ccc(/C=N/NC(=O)CSc3nc4ccccc4c(=O)n3-c3ccc(Cl)cc3)cc2)cc1`, the growth was 14.7%.

Regarding `N#Cc1cccc(CN2CCC3=C(C2)C(=O)N(Cc2ccc(Cl)cc2)C2=NCCCN23)c1`, the growth was 43.8%.

`O=C(NNc1nc2cc(F)ccc2n2c(CN3CC4CNCC4C3)ccc12)c1cnccn1` (stereo unspecified): the growth is 7.74% (active).

Regarding `CCOc1ccccc1NC1=C(Cl)C(=O)c2nc(C)ccc2C1=O`, the growth is -82.2% (active).

On to `CCCCCc1ccc(S(=O)(=O)Nc2cccc(-c3csc(NC(=O)CCCCCN4CCN(CCO)CC4)n3)c2)cc1`, for which the growth is -60.3% (active).

Regarding `CCOc1ccc(NC2=C(Cl)C(=O)c3nc(C)ccc3C2=O)cc1`, the growth was -76.4% (active).

`COc1cc(/C=C2\C(=O)Nc3ccccc32)ccc1OCc1ccc(Cl)cc1`: the growth was 99.8%.

As for `COc1cc(-c2nc(SCCC(C)C)nc(NNC(=O)c3ccncc3)c2C#N)cc(OC)c1OC`, the growth is 53.4%.

In the case of `O=C(NNc1nc2cc(F)cc(F)c2n2cccc12)c1cnccn1`, the growth is 5.06% (active).

`O=C(CCn1cc[n+](CC(=O)c2ccc(-c3ccccc3)cc2)c1)Nc1cccc2cccnc12`: the growth is 82.5%.

In the case of `COc1c(N2CC3CCCNC3C2)c(F)cc2c(=O)c(C(=O)N/N=C/c3ccc4c(c3)OCO4)cn(C3CC3)c12` (stereo unspecified), the growth was -64.3% (active).

With `COc1ccc(/C=C(/C)c2ccc3ccc(OC)cc3[o+]2)c(O)c1`, the growth was -15.8% (active).

For `CN(C)CCNC(=O)c1ccc(-c2nc3ccc4[nH]ncc4c3c3c2CCC3)cc1`, the growth is -61% (active).

Regarding `COc1ccccc1NC1=C(Cl)C(=O)c2nc(C)ccc2C1=O`, the growth is -73% (active).

As for `CCNC(=O)N1CCc2cc(OC)c(OCCc3ccc(OC)cc3)cc2C1c1ccc(Cl)cc1C` (stereo unspecified), the growth was 8.72% (active).

Take `Cc1cc2nc(C(Cl)Cl)nc(-c3cccs3)n2n1`: the growth is 74.7%.

For `CN(C)CCNC(=O)c1ccc(-c2nc3ccc4[nH]ncc4c3c3c2COCC3)cc1`, the growth is -72.4% (active).

With `CN1CCN(Cc2ccc(NC(=O)c3cncc(C#Cc4cnc5ccc(OCC(C)(C)O)nn45)c3)cc2C(F)(F)F)CC1`, the growth was -91% (active).

For `Nc1ncc(-c2ccc3ncnc(Nc4cccc(Cl)c4F)c3c2)cn1`, the growth is 77.4%.

Take `COc1ccc(/C=C/C(=O)c2cccc(NC(=O)CSc3nc4ccccc4c(=O)n3-c3ccccc3)c2)cc1OC`: the growth was 91.5%.

As for `O=C(NNc1nc2cc(F)ccc2n2c(CN3CCCC3)ccc12)c1cnccn1`, the growth was 3.56% (active).

In the case of `CC/C(=C/c1c(O)cccc1OC)c1ccc2c(OC)cccc2[o+]1`, the growth was 95%.

Take `CS(=O)(=O)Nc1cc(-c2ccc3ncc(C#N)c(NCc4ccccc4F)c3c2)cnc1Cl`: the growth was -41.9% (active).

In the case of `COc1ccccc1-n1cc(C#N)c(N)c1C(=O)c1ccc(Cl)cc1`, the growth is 67.9%.

For `N=c1c2cc(-c3ccccc3)oc2ncn1/N=C/c1ccc(Cl)cc1`, the growth was 63.3%.

Consider `C=CCn1c(SCC(=O)Nc2ccc(C(=O)/C=C/c3cc(OC)c(OC)c(OC)c3)cc2)nnc1-c1c[nH]c2ccccc12`, for which the growth was -65.1% (active).

On to `COC(=O)C[Se]C(=O)Cc1c(C)n(C(=O)c2ccc(Cl)cc2)c2ccc(OC)cc12`, for which the growth is -54.9% (active).

As to `COc1ccc(NC2=C(Cl)C(=O)c3nc(C)ccc3C2=O)cc1OC`, the growth is -3.09% (active).

With `NC(N)=Nc1ccc(Oc2cccc(NC(N)=Nc3ccc(I)cc3F)c2)cc1`, the growth was 48%.
